An excerpt weighted towards active compounds, which were near 6.7% of everything screened.
Pf Dd2 growth = P. falciparum Dd2 growth inhibitors, primary screen, SYBR Green fluorescence, single dose replicates; 72 h; hits give low values; activity change, % at 10 µM; 94,000 compounds, 2.3% hits; AID 1159554, 2015; in the data active = activity change below about -80%; inconclusive = no clear call, values can overlap the other calls
T cruzi growth-1 = T. cruzi intracellular proliferation inhibitors, primary screen, cell-based, beta-gal Tulahuen parasites, NIH3T3 host, luminescence | inhibition, % at 8.34 µM | T. cruzi beta-gal in NIH3T3, GalScreen luminescence, 90 h | 77,000 compounds, 5.9% hits;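 active = mean inhibition above about 93%, with at least 55% of replicates each passing it, limit read from the data, passing the limit was not always enough; inconclusive = only one of those two conditions holds; inactive = neither condition holds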
C diff growth = C. difficile growth inhibitors, primary screen, HTS; growth activity, negative = inhibition, % at 16 µg/mL (by protocol); 86,000 compounds, 0.25% hits; Clostridium difficile clinical isolate growth, OD600, 24 h; hits give low values;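 active = mean growth activity at or below -80% and every replicate also at or below -80%; inconclusive = mean at or below -80% but some replicate above -80%; inactive = mean growth activity above -80%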
T cruzi growth-2 = T. cruzi intracellular proliferation inhibitors, confirmation, cell-based, NIH3T3 host, beta-gal parasite, luminescence, cherry-pick | T. cruzi beta-gal in NIH3T3, GalScreen luminescence, 90 h | shares compounds with T cruzi growth-1 | inhibition, % at 8.35 µM | 5,600 compounds, 72% hits;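 active = mean replicate inhibition above about 95% and at least 55% of replicates individually reaching it, limit read from the data; inconclusive = only one of the two criteria is met; inactive = neither criterion is met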
T cruzi growth-3 = inhibitors of intracellular T. cruzi replication, confirmation, NIH3T3 host cells, beta-gal parasites, cherry-pick, set 2. shares compounds with T cruzi growth-1. T. cruzi beta-gal in NIH3T3, GalScreen luminescence, 90 h. inhibition, % at 2.09 µM. 5,600 compounds, 21% hits. AID 651740, 2012;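 active = mean inhibition above about 95%, with at least 55% of replicates also reaching it, limit read from the data; inconclusive = meets just one of the two conditions; inactive = meets neither condition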
NIH3T3 tox = cytotoxicity in mouse NIH/3T3 fibroblasts, confirmation, cytotoxicity control for T. cruzi proliferation inhibitor project, cell-based, cherry-pick, single point. NIH/3T3 viability, CellTiter-Glo ATP luminescence, 90 h. 5,600 compounds, 14% hits. shares compounds with T cruzi growth-1. cytotoxicity (signal decrease), % at 8.35 µM. AID 651742, 2012;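 active = mean signal decrease across replicates above about 35% based on untreated-well scatter, with enough replicates individually passing, limit read from the data; inconclusive = no rule stated though some were filed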
3T3 cytotox 2 = NIH/3T3 fibroblast cytotoxicity, confirmation, cytotoxicity control, cell-based, cherry-pick, single point, set 2. NIH/3T3 viability, CellTiter-Glo ATP luminescence, 90 h. shares compounds with T cruzi growth-1. 5,600 compounds, 56% hits. inhibition, % at 24.9 µM;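 active = mean loss of cell viability signal at or above a set limit, and enough replicates individually reaching it; inconclusive = meets only the mean limit or only the replicate share; inactive = meets neither condition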
Numbers stand for hits; i = inactive; ? = inconclusive; nt = not tested or not shown.

SMILES	Pf Dd2 growth	T cruzi growth-1	C diff growth	T cruzi growth-2	T cruzi growth-3	NIH3T3 tox	3T3 cytotox 2
C/C=C/c1ccc2c(c1)O[C@@H](CN(C)C(=O)Nc1cccc(F)c1)[C@H](C)CN([C@H](C)CO)S2(=O)=O	i	i	i	nt	nt	nt	nt
CC(C)C#Cc1ccc([C@@H]2[C@@H](CO)N3CCCCN(S(=O)(=O)Cc4ccccc4)C[C@H]23)cc1	i	117	i	107	i	i	105
C[C@@H]1CN([C@H](C)CO)C(=O)Cc2cc(NC(=O)Cc3ccccc3)ccc2O[C@H]1CN(C)C(=O)Nc1ccc(F)cc1	i	nt	i	nt	nt	nt	nt
CN1c2ccc(-c3ccccc3)cc2[C@@H]2[C@@H](CCN2C(=O)Cc2ccccn2)[C@@H]1CO	i	98.8	i	105.5	i	i	i
C[C@@H]1CCCCO[C@H](CN(C)C(=O)Nc2ccc(C(F)(F)F)cc2)[C@@H](C)CN([C@H](C)CO)C(=O)c2cc(NS(=O)(=O)c3ccc(Cl)cc3)ccc2O1	i	104	i	99	i	i	i
O=C(C[C@@H]1CC[C@@H]2[C@H](COC[C@H](O)CN2Cc2ccc(Oc3ccccc3)cc2)O1)N1CCN(c2ccccc2)CC1	i	115.2	i	i	i	i	103.9
CCS(=O)(=O)N1CCCCN2[C@H](CO)[C@@H](c3ccc(-c4ccccc4)cc3)[C@@H]2C1	i	i	i	nt	nt	nt	nt
C[C@@H]1CN([C@H](C)CO)C(=O)c2cc(NC(=O)CCC(F)(F)F)ccc2O[C@@H](C)CCCCO[C@H]1CN(C)C(=O)Nc1ccc(F)cc1	i	i	nt	nt	nt	nt	nt
O=C(Cc1ccccc1)N1CC[C@@H]2[C@@H](CO)Nc3ccc(-c4ccc(F)cc4)cc3[C@@H]21	i	i	i	nt	nt	nt	nt
C[C@@H]1CN([C@H](C)CO)S(=O)(=O)c2ccc(C#CCN(C)C)cc2O[C@@H]1CN(C)Cc1ccccc1F	i	i	i	nt	nt	nt	nt
C[C@H](CO)N1C[C@H](C)[C@@H](CN(C)C(=O)C2CCCCC2)Oc2ncc(C#Cc3cccc(F)c3)cc2C1=O	i	117.3	nt	103.9	i	i	76.9
CS(=O)(=O)Nc1ccc2c(c1)[C@H]1C[C@@H](CC(=O)NCc3ccc(Oc4ccccc4)cc3)O[C@H](CO)[C@H]1O2	i	i	i	nt	nt	nt	nt
C[C@H](CO)N1C[C@H](C)[C@H](CN(C)S(=O)(=O)c2ccc(F)cc2)Oc2ccc(NS(=O)(=O)c3ccccc3)cc2CC1=O	i	i	i	nt	nt	nt	nt
C[C@@H]1CN([C@@H](C)CO)C(=O)c2cc(-c3cncnc3)cnc2O[C@@H]1CN(C)C(=O)Nc1ccc2c(c1)OCO2	i	i	i	nt	nt	nt	nt
O=C(NC1CCCC1)N1CCCCN2[C@@H](CO)[C@@H](c3ccc(-c4ccccc4)cc3)[C@@H]2C1	i	?	i	98	i	i	103
COc1ccc(NC(=O)N(C)C[C@@H]2OCCCC[C@H](C)Oc3ccc(NC(=O)C4CCCCC4)cc3C(=O)N([C@@H](C)CO)C[C@@H]2C)cc1	i	i	i	nt	nt	nt	nt
CCC(=O)N1CC[C@H]2[C@@H]1c1cc(-c3ccc(OC)cc3)ccc1N(C)[C@H]2CO	i	105	i	108	i	i	i
C[C@H]1CN([C@@H](C)CO)C(=O)c2cc(-c3cccnc3)cnc2O[C@H]1CN(C)C(=O)C1CCC1	i	i	i	nt	nt	nt	nt
COc1ccccc1NC(=O)N1CC(=O)N2[C@@H](CO)[C@@H](c3ccc(C#Cc4ccc(F)cc4)cc3)[C@@H]2C1	i	nt	i	nt	nt	nt	nt
C[C@@H]1CCCCO[C@@H](CN(C)S(=O)(=O)c2cccs2)[C@@H](C)CN([C@@H](C)CO)C(=O)c2cc(NC(=O)Cc3ccccc3)ccc2O1	i	i	i	nt	nt	nt	nt
O=C(C[C@@H]1C=C[C@H](NS(=O)(=O)c2ccccc2)[C@@H](CO)O1)NCc1ccc(Cl)c(Cl)c1	i	i	nt	nt	nt	nt	nt
C[C@@H]1CCCCO[C@@H](CN(C)C(=O)NC2CCCCC2)[C@H](C)CN([C@@H](C)CO)C(=O)c2cc(NC(=O)Nc3ccc(C(F)(F)F)cc3)ccc2O1	i	i	i	nt	nt	nt	nt
C[C@H](CO)N1C[C@H](C)[C@H](CN(C)CC2CC2)Oc2cc(C#Cc3ccccn3)ccc2S1(=O)=O	i	i	i	nt	nt	nt	nt

From PubChem BioAssay
